We go through 62 compounds from PubChem BioAssay AID1578 (Sanford-Burnham Center for Chemical Genomics, 2009).

Screen size: about 290,000 compounds; about 3,000 (1%) were called active. The sample as a whole holds a higher share of actives than the screen did. Values without a mark were called inactive. No stated cut-off is given here; in the data, active means inhibition mostly above about 36% (no sharp cut-off); inactive means mostly below about 34%.

The term inhibition denotes the drop in the measured response relative to a control, in per cent.

This assay in a line: inhibition of NOD1-driven NF-kB reporter – cell-based, luminescence, uHTS, primary screen (AID 1578).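 Further: HEK-293T reporter cells stimulated with the NOD1 agonist gamma-tri-DAP.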 The settings on record: NOD1-driven NF-kB luciferase reporter cells, at 4 µM, stronger effect = higher value.
Consider `O=C1N(c2ccccc2)C[C@@H]2C[C@@H](c3cccs3)N3CCC[C@@]123`, for which the inhibition was -35.1%.
Consider `Cc1ccc(NC(=O)Cc2ccccc2)c(C)c1`, for which the inhibition was -29.9%.
Take `Cc1nc(C)c(-c2csc(Nc3ccc(F)cc3)n2)s1`: the inhibition is 44.7% (active).
Turning to `COc1ccc2cc3cc(C(=O)NCCC(C)C)oc3nc2c1`, the inhibition was -9.5%.
Regarding `COCCC(=O)N1CCC(Oc2ccc(C(=O)N3C[C@H]4CC[C@H]3C4)cc2)CC1`, the inhibition is -33%.
Turning to `CCN(Cc1cc2ccccc2[nH]c1=O)S(=O)(=O)c1ccc(OC)cc1`, the inhibition was -5.3%.
On to `O=C(Nc1cccc(F)c1)N1CCC(n2c(=O)[nH]c3ccccc32)CC1`, for which the inhibition is -2.7%.
On to `CC(=O)Nc1nc2c(ccc3ccccc32)s1`, for which the inhibition was -38%.
As for `C#CC(=O)N(c1cccc(OC)c1)C(C(=O)NC1CCCC1)c1cccs1` (configuration not stated), the inhibition is 22.1%.
`CC(=O)N(C(C)=O)S(=O)(=O)c1ccc(N=NN2CCOCC2)cc1`: the inhibition is -25.7%.
Consider `CCOc1ccc(C(=O)C(CN2CCOCC2)c2ccccc2)cc1` (configuration not stated), for which the inhibition was -28.1%.
With `Cc1nn(C(C)(C)C)c(OC(=O)c2cccs2)c1Sc1ccccc1`, the inhibition is 68.5% (active).
For the compound `Cc1cc(C)c2c(N)c(C(=O)NN)sc2n1`, the inhibition is -9.3%.
On to `Cc1ccc(C(=O)COC(=O)c2cc(Cl)nc3ccccc23)cc1C`, for which the inhibition is -37.6%.
Take `CCn1cc(CN2CCC(C(=O)Nc3cccc(-c4cscn4)c3)CC2)cn1`: the inhibition was -27.3%.
With `COc1ccc(CC(=O)Nc2ccccc2NC(=O)Cc2ccc(OC)cc2)cc1` the figure was -7.4%; with `Cn1nccc1C(=O)NC1CCCc2c1cnn2-c1cc(F)cc(F)c1` (configuration not stated), 35.1%; with `Cn1cc(C(=O)NCc2cccs2)c(=O)c2cc(S(=O)(=O)N3CCCC3)ccc21`, 53%.
With `CC(C)(C)c1ccc(NC(=O)N2CCCN(c3ccc([N+](=O)[O-])cn3)CC2)cc1`, the inhibition is 0.9%.
Take `CCC(=O)Nc1nc2ccccc2n1Cc1ccccc1`: the inhibition was 23.4%.
For the compound `c1ccc(Nc2nc(-c3cccs3)cs2)nc1`, the inhibition was -50.9%.
With `c1cncc(-c2nnc(C3CCCCC3)o2)c1`, the inhibition was 11.8%.
Take `Cc1ccccc1-c1nc(CS(=O)CC(=O)NC(C)CCc2ccccc2)c(C)o1` (configuration not stated): the inhibition is 19.2%.
In the case of `CCOc1cc(/C=C2\COc3ccccc3C2=O)ccc1OCC(=O)N(C)C` it was 30.7%; in that of `CCOC(=O)N/N=C/c1cn(CCCOc2ccc(C)cc2)c2ccccc12`, 31.1%.
`C#CCOC(=O)CCCNc1ccc([N+](=O)[O-])cc1[N+](=O)[O-]`: the inhibition is -22.8%.
Take `O=C(CCc1nnc(CCCCc2ccccc2)o1)NCCn1cccn1`: the inhibition was -24.1%.
With `COc1ccc(/C=N/NC(=O)Nc2nonc2N)cc1`, the inhibition is -31.2%.
For the compound `COc1ccc(-c2csc(Nc3ccc(O)cc3)n2)cc1`, the inhibition was 56.7% (active).
Consider `O=C(NCc1nc(-c2ccc(C(F)(F)F)cc2)no1)Nc1ccc(OC(F)(F)F)cc1`, for which the inhibition is 5.1%.
Take `COc1ccc(NC2CCCN(C(=O)CN3C(=O)c4ccccc4C3=O)C2)cc1OC` (configuration not stated): the inhibition is -24.8%.
`Cc1ccc(C(=O)NC(=S)N2CCN(c3ccccc3F)CC2)cc1`: the inhibition was 19.9%.
Take `CC(C)NC(=O)CC(=O)N/N=C\c1ccccc1C(=O)O`: the inhibition is -33.7%.
In the case of `COc1c(Cl)cc(-c2noc(C)c2C(=O)NCCc2ccc(C)cc2)cc1Cl` it was -10.2%.
`Cc1cc(C(=O)CCl)c(C)n1CC1COc2ccccc2O1` (configuration not stated): the inhibition is 51.3% (active).
For the compound `CSC(=Nc1ccc(Cl)cc1)N[n+]1ccccc1`, the inhibition is -6.8%.
With `COc1ccc(NC(=S)NC(NC(=O)CCl)C(Cl)(Cl)Cl)c([N+](=O)[O-])c1` (configuration not stated), the inhibition is 76.4% (active).
With `COc1ccccc1CN1CC(C(=O)NCCc2ccc(Cl)cc2)CC1=O` (configuration not stated) the figure was -8.7%.
On to `COc1ccc2[nH]c(C)cc(=O)c2c1`, for which the inhibition is -7.4%.
For `CN(CCC#N)c1ccc(/C=C(\C#N)c2ccccn2)cc1`, the inhibition was 30.9%.
With `CN(C)c1cccc(C(=O)NNC(=S)NC2CCCC2)c1` the figure was -23.1%.
In the case of `COc1ccccc1C(=O)N/C(=C\c1cn(S(=O)(=O)N(C)C)c2ccccc12)C(=O)NCCN1CCOCC1` it was -15%; in that of `O=C(CCl)Nc1c[nH]c(=O)[nH]c1=O`, -31.2%; in that of `O=c1oc2ccccc2cc1-c1ccc(O)cc1`, 54.1%.
In the case of `COc1ccc(NC(=O)C2=C(C)NC(=S)NC2c2ccc(O)c(OC)c2)cc1` (configuration not stated) it was -36.2%; in that of `C/C(=C\c1ccccc1)C(=O)Nc1cc(C)on1`, -6.1%; in that of `Cc1ccc(S(=O)(=O)NC(CN2CCOCC2)=NCCNS(=O)(=O)c2ccccc2)cc1`, 31.6%.
Regarding `COc1ccc(/C=N/Nc2nncc3ccccc23)cc1`, the inhibition was 0.2%.
As to `COCC(C)n1c(SC(C)C(=O)NC2CCCCC2C)nc2ccccc2c1=O` (configuration not stated), the inhibition was -27.1%.
For the compound `COc1cccc2sc(/N=C/N(C)C)nc12`, the inhibition was 4.3%.
Regarding `Clc1cncc(Cl)c1N/N=C/c1ccccc1`, the inhibition was -10.5%.
Consider `CCOc1ccc(N(CC)C(=O)Cc2c(C(=O)O)n(C)c3ccccc23)cc1`, for which the inhibition is -11.1%.
As to `CCCNC(=O)c1onc(CSc2cccc(OC)c2)c1C(=O)NCCC`, the inhibition was -4%.
Regarding `Cc1ccc(NS(=O)(=O)c2cc3c4c(cccc4c2)C(=O)NC3=O)cc1`, the inhibition was 18.1%.
Consider `O=C(Nc1ccc(Cl)cc1)Nc1nnc(CSc2ccc(Cl)cc2)s1`, for which the inhibition is -8.9%.
Take `O=C(O)CCCCCN1C(=O)C2CCCCC2C1=O` (configuration not stated): the inhibition was -26.7%.
Turning to `O=C(NN=C1CCCC1)c1cc(Br)ccc1O`, the inhibition is -58.6%.
In the case of `O=C(NCCSc1ccc(Br)cc1)c1ccc2nc[nH]c2c1`, the inhibition was -38.2%.
As for `Cc1cnnn1-c1ccc(C(=O)CCl)cc1`, the inhibition was 19.4%.
Regarding `O=C(Nc1ccc(F)cc1)Nc1cc(OCC(F)(F)F)cc(OCC(F)(F)F)c1`, the inhibition was 84.5% (active).
Consider `COc1cccc(NC(=O)c2ccc(NC(=O)C(C)(C)C)cc2)c1`, for which the inhibition is -63%.
Regarding `CSc1cccc(NS(=O)(=O)c2ccccc2)c1`, the inhibition was -20.4%.
